This is an account of results in PubChem BioAssay (NCI).

The panel holds about 79,000 compounds, 15% with a hit somewhere; the sample as a whole holds those more often. A number with no mark means an inactive call. Activity calls are given as the source filed them. Rule as the data show it: active = growth inhibition above about 70%; inactive = the rest.

Assay [1] is described as follows: NCI Yeast Anticancer Drug Screen. Data for the rad50 strain (AID 155).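 Also: 0% = growth of vehicle-only cultures of the same strain.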 To be noted: S. cerevisiae rad50 strain growth inhibition; at 50.0 µM; stronger effect = higher value. Summed up:
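Cells are treated with compound, grown, and their growth is then scored against vehicle-only cultures of the same repair-deficient yeast strain.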

Assay [2] is described as follows: NCI Yeast Anticancer Drug Screen. Data for the mec2-1 strain (AID 157). To be noted: S. cerevisiae mec2-1 strain, at 50.0 µM, stronger effect = higher value. Summed up:
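Mutant yeast (mec2-1) grown with compound; growth inhibition relative to vehicle control reported.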

Assay [3] is described as follows: NCI Yeast Anticancer Drug Screen. Data for the sgs1 mgt1 strain (AID 161).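 Also: 0% = growth of cultures given vehicle only.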 To be noted: S. cerevisiae sgs1 mgt1 strain, at 50.0 µM, stronger effect = higher value. Summed up: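 Yeast cells carrying a defined DNA-repair defect were exposed to test compounds. Growth inhibition was measured relative to vehicle-treated controls.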
Assay [4] can be described thus: NCI Yeast Anticancer Drug Screen. Data for the cln2 rad14 strain (AID 165).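 Also: 0% = growth equal to vehicle treated cultures.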 The settings on record: S. cerevisiae cln2 rad14 strain, at 50.0 µM, stronger effect = higher value. Summed up:
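Readout is yeast growth inhibition versus vehicle-treated controls, using a strain with cln2 and rad14 alterations exposed to compound.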

The nature of assay [5]: NCI Yeast Anticancer Drug Screen. Data for the bub3 strain (AID 167). The settings on record: S. cerevisiae bub3 mutant strain, at 50.0 µM, stronger effect = higher value. Summed up: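 Part of a panel of yeast mutants defective in DNA damage repair or cell cycle regulation. Each strain is grown with compound, and inhibition is calculated relative to solvent-treated cultures.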
Assay [6] is described as follows: NCI Yeast Anticancer Drug Screen. Data for the mlh1 rad18 strain (AID 175). The settings on record: S. cerevisiae mlh1 rad18 strain growth inhibition; at 50.0 µM; stronger effect = higher value. Summed up:
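Genetically defined yeast (DNA repair-deficient) exposed to compounds; growth inhibition determined relative to vehicle.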

`O=C1Nc2ccccc2C1(N1CCCCC1)N1CCCCC1`: the growth inhibition in assay [1] was 35.9%; in assay [2] it was 21.9%; in assay [3] it was 18.5%; in assay [4], 7.9%; in assay [5], 33.6%; in assay [6], 26.6%.

For `Cc1cc(C)c([N+](=O)[O-])c(N)n1`, the growth inhibition was 8.45% in assay [1]; -6.6% in assay [2]; -5.85% in assay [3]; -52% in assay [4]; 1.2% in assay [5]; -12.1% in assay [6].

Consider `CCOC1(OCC)CCC2(CC1)c1ccccc1-c1ccccc12`, for which the growth inhibition is 9.5% in assay [1]; 15.8% in assay [2]; 2.95% in assay [3]; 1.15% in assay [4]; -7.45% in assay [5]; 14.8% in assay [6].

With `CC(=O)c1sc(Nc2ccc(S(=O)(=O)Nc3nc(C)cc(C)n3)cc2)nc1C`, the growth inhibition in assay [1] is 15.6%; in assay [2], -0.75%; in assay [3], 8.9%; in assay [4] it was 31.3%; in assay [5], -11.7%; in assay [6], -10.1%.

Regarding `CCN(CC)CC(O)C=O` (stereo unspecified), the growth inhibition in assay [1] is 10.6%; in assay [2] it was -6.7%; in assay [3] it was -3.85%; in assay [4] it was 3.85%; in assay [5], -9.5%; in assay [6], 6.7%.

Consider `CCOC(=O)C1=C(C(=O)c2ccc(OC)cc2)C(c2ccc(OC)c(OC)c2)C(C(=O)c2ccc(OC)cc2)=C(C(=O)OCC)N1`, for which the growth inhibition is -44.4% in assay [1]; -20% in assay [2]; -32.2% in assay [3]; -24.6% in assay [4]; -23% in assay [5]; -18.8% in assay [6].

Take `CN(C)c1ccc(/[N+]([O-])=C/C=C/C=[N+](/[O-])c2ccc(N(C)C)cc2)cc1`: the growth inhibition was -1.35% in assay [1]; 3.8% in assay [2]; 1.55% in assay [3]; -28.6% in assay [4]; 13.2% in assay [5]; -14.6% in assay [6].

On to `CC1(C)C=Cc2c(ccc3[nH]c4occc4c(=O)c23)O1`, for which the growth inhibition was 23.4% in assay [1]; -21.8% in assay [2]; -16.8% in assay [3]; 14.2% in assay [4]; 11.4% in assay [5]; -0.3% in assay [6].

In the case of `CCCCCCCCCCCCCCCCCC(=O)N/N=C/c1ccc(Cl)cc1`, the growth inhibition in assay [1] was -6.2%; in assay [2] it was -8.95%; in assay [3], -11.6%; in assay [4] it was -15.4%; in assay [5], -2.85%; in assay [6], -25.1%.

Regarding `OC1C2CC3C(C2)C13` (stereo unspecified), the growth inhibition in assay [1] was -25.6%; in assay [2] it was -12.6%; in assay [3] it was 2.25%; in assay [4], 4.8%; in assay [5] it was -18.4%; in assay [6], -25.8%.

With `COC(=O)Cc1ccc2c(c1)Sc1ccc(CC(=O)OC)cc1N2C`, the growth inhibition in assay [1] was -4.75%; in assay [2], -43.8%; in assay [3], -10.1%; in assay [4], -18.2%; in assay [5], 34.7%; in assay [6], -36.3%.

With `CC(N)C(=O)NC(C)P(=O)(O)O` (stereo unspecified), the growth inhibition in assay [1] is 2.7%; in assay [2], 1.4%; in assay [3] it was -7.15%; in assay [4] it was -73%; in assay [5], 9.05%; in assay [6], 8.2%.

With `C=C1C2C[C@@H]3OC4CC5O[C@]6(CC5OC4C(C)C3OC(=O)CC3CC[C@@H]4OC5C7OC8C[C@](CCC9CC(=C)[C@H](CCC(C[C@H]1C)O2)O9)(OC7C4O3)O[C@@H]85)C[C@@H]1O[C@@]2(CC(C)[C@@H]3OC(CC(=O)CCO)C(O)C[C@@H]3O2)CC(C)[C@@H]1O6` (stereo partly specified), the growth inhibition is 84.5% (active) in assay [1]; 88.5% (active) in assay [2]; 88.6% (active) in assay [3]; 84.5% (active) in assay [4]; 87.5% (active) in assay [5]; 87.3% (active) in assay [6].

Take `S=C1CC(c2ccc(Cl)cc2)Sc2ccccc2N1` (stereo unspecified): the growth inhibition was -24.9% in assay [1]; -5.6% in assay [2]; -9.4% in assay [3]; -0.95% in assay [4]; -6.85% in assay [5]; -31.4% in assay [6].

As to `CCCCN(CCCC)CC(O)c1cc(-c2ccc(Cl)cc2)nc2cc(OC)c(OC)cc12` (stereo unspecified), the growth inhibition in assay [1] is 99% (active); in assay [2], 99.6% (active); in assay [3], 99.7% (active); in assay [4], 98.8% (active); in assay [5], 51.8%; in assay [6], 69.9%.

Consider `CCOC(=O)CNC(=O)C(CSSCC(NC(=O)OCc1ccccc1)C(=O)OC)NC(=O)C(NC(=O)OCc1ccccc1)C(C)C` (stereo unspecified), for which the growth inhibition was 7.65% in assay [1]; 21.3% in assay [2]; 14.5% in assay [3]; -1.65% in assay [4]; -11.7% in assay [5]; 56.6% in assay [6].

Turning to `COC(=O)C(CCc1ccc([N+](=O)[O-])cc1)(CCc1ccc([N+](=O)[O-])cc1)C(C)=O`, the growth inhibition is 5.9% in assay [1]; -10% in assay [2]; 4.55% in assay [3]; -19.9% in assay [4]; 19.7% in assay [5]; 28.6% in assay [6].

Regarding `O=C(Nc1ccc(NC(=O)Nc2ccc(C3=NCCN3)cc2)cc1)Nc1ccc(C2=NCCN2)cc1`, the growth inhibition in assay [1] is -7.7%; in assay [2] it was 7.15%; in assay [3], 7.65%; in assay [4] it was -1.7%; in assay [5] it was -21.1%; in assay [6] it was -19.6%.

Regarding `COc1ccc(C23OC2Oc2cc(OC4CCCCO4)ccc2C3=O)cc1` (stereo unspecified), the growth inhibition in assay [1] was 10.1%; in assay [2] it was -8.45%; in assay [3] it was -6.25%; in assay [4], -6.4%; in assay [5], 0.35%; in assay [6], 2.55%.

On to `Cc1ccc(C2(C)CC/C(=N/N=C3/CCC(C)(c4ccc(C)c(C)c4)c4cc(C)c(C)cc43)c3cc(C)c(C)cc32)cc1C` (stereo unspecified), for which the growth inhibition in assay [1] was -17%; in assay [2] it was -13.8%; in assay [3], -27.9%; in assay [4], -40.6%; in assay [5], -11.4%; in assay [6] it was -12.4%.

As for `O=S(=O)(O)c1cccc2c(O)cccc12`, the growth inhibition is -7.9% in assay [1]; -2.9% in assay [2]; 5.65% in assay [3]; 34.9% in assay [4]; 5.35% in assay [5]; -32% in assay [6].
